# Laboratory results published in PMC8384837, “Expanding the binding specificity for RNA recognition by a PUF domain”.
# Columns and labels:
# Assay in all cases: yeast three-hybrid, YBZ-1, SC-Leu-His + 0.5 mM 3-AT, 4 days
# Details in all cases: tags: N-Gal4 AD-HA kept; label: inside an RPR1-promoter hybrid RNA with tandem MS2 sites; ssRNA
# PUM1 PUF domain R4-WGK = PUM1 PUF domain R4-WGK (Homo sapiens, UniProt Q14671 828-1176, N971W;H972G;Q975K)
# How it was run: (§1)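 The interaction score is the log change in how often each variant appears, from input to selection. Frequencies came from PCR-amplified, Illumina-sequenced repeat regions of Pumilio-1 PUF domain libraries grown in strain YBZ-1 (LexA–MS2 coat fusion, HIS3 reporter) alongside matching RNA elements. Input plates were SC-Leu and selection plates were SC-Leu-His + 0.5 mM 3-AT, each for four days, and the log2 calculation used a pseudocount of 1 where a variant was absent.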
# PUM1 PUF domain R5-RQR = PUM1 PUF domain R5-RQR (Homo sapiens, UniProt Q14671 828-1176, C1007R;R1008Q;Q1011R)
# How it was run: as §1
# PUM1 PUF domain R5-AYM = PUM1 PUF domain R5-AYM (Homo sapiens, UniProt Q14671 828-1176, C1007A;R1008Y;Q1011M)
# How it was run: as §1
# PUM1 PUF domain R5-RFF = PUM1 PUF domain R5-RFF (Homo sapiens, UniProt Q14671 828-1176, C1007R;R1008F;Q1011F)
# How it was run: as §1
# PUM1 PUF domain R5-RRQ = PUM1 PUF domain R5-RRQ (Homo sapiens, UniProt Q14671 828-1176, C1007R)
# How it was run: as §1
# PUM1 PUF domain R2-LWG = PUM1 PUF domain R2-LWG (Homo sapiens, UniProt Q14671 828-1176, N899L;Y900W;Q903G)
# How it was run: as §1
# PUM1 PUF domain R3-MRR = PUM1 PUF domain R3-MRR (Homo sapiens, UniProt Q14671 828-1176, C935M;Q939R)
# How it was run: as §1
# PUM1 PUF domain R3-ARV = PUM1 PUF domain R3-ARV (Homo sapiens, UniProt Q14671 828-1176, C935A;Q939V)
# How it was run: as §1
# PUM1 PUF domain R3-VYG = PUM1 PUF domain R3-VYG (Homo sapiens, UniProt Q14671 828-1176, C935V;R936Y;Q939G)
# How it was run: as §1
# PUM1 PUF domain R5-RKM = PUM1 PUF domain R5-RKM (Homo sapiens, UniProt Q14671 828-1176, C1007R;R1008K;Q1011M)
# How it was run: as §1
# PUM1 PUF domain R4-YRM = PUM1 PUF domain R4-YRM (Homo sapiens, UniProt Q14671 828-1176, N971Y;H972R;Q975M)
# How it was run: as §1
# PUM1 PUF domain R8-FWR = PUM1 PUF domain R8-FWR (Homo sapiens, UniProt Q14671 828-1176, N1122F;Y1123W;Q1126R)
# How it was run: as §1
# PUM1 PUF domain R6-TWR = biological target: T1, PUM1 PUF domain R6-TWR (Homo sapiens, UniProt Q14671 828-1176, N1043T;Y1044W;Q1047R)
# T1 sequence: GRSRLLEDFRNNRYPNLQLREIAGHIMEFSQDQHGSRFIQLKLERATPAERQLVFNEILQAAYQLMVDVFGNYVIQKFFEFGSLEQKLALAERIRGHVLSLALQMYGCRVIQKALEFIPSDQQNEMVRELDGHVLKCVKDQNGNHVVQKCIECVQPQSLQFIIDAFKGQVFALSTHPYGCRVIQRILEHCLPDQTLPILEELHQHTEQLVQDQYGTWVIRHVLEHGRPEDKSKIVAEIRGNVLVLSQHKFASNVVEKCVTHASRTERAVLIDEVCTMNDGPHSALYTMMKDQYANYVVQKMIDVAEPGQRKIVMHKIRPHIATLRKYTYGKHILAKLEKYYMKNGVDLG
# How it was run: as §1
# PUM1 PUF domain R5-QLV = PUM1 PUF domain R5-QLV (Homo sapiens, UniProt Q14671 828-1176, C1007Q;R1008L;Q1011V)
# How it was run: as §1
# PUM1 PUF domain R7-ECA = PUM1 PUF domain R7-ECA (Homo sapiens, UniProt Q14671 828-1176, S1079E;N1080C;E1083A)
# How it was run: as §1
# PUM1 PUF domain R7-RFW = PUM1 PUF domain R7-RFW (Homo sapiens, UniProt Q14671 828-1176, S1079R;N1080F;E1083W)
# How it was run: as §1
# PUM1 PUF domain R7-RGR = PUM1 PUF domain R7-RGR (Homo sapiens, UniProt Q14671 828-1176, S1079R;N1080G;E1083R)
# How it was run: as §1
# PUM1 PUF domain R1-RVE = PUM1 PUF domain R1-RVE (Homo sapiens, UniProt Q14671 828-1176, S863R;R864V;Q867E)
# How it was run: as §1
# PUM1 PUF domain R2-VWP = PUM1 PUF domain R2-VWP (Homo sapiens, UniProt Q14671 828-1176, N899V;Y900W;Q903P)
# How it was run: as §1
# PUM1 PUF domain R1-NVR = PUM1 PUF domain R1-NVR (Homo sapiens, UniProt Q14671 828-1176, S863N;R864V;Q867R)
# How it was run: as §1
# PUM1 PUF domain R1-RVE, sequence (Q14671 828-1176 S863R/R864V/Q867E): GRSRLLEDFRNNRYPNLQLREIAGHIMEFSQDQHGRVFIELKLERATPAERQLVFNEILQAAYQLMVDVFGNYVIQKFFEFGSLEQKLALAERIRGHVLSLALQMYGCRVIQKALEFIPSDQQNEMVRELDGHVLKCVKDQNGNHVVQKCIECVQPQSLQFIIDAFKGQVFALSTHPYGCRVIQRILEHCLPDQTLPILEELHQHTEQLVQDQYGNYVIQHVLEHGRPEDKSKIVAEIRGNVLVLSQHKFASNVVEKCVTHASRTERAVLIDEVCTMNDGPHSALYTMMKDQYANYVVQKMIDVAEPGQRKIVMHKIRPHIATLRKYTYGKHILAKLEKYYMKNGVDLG
# PUM1 PUF domain R5-RQR, sequence (Q14671 828-1176 C1007R/R1008Q/Q1011R): as the sequence (Q14671 828-1176 S863R/R864V/Q867E) above, with R36S, V37R, E40Q, C180R, R181Q, Q184R counted along it
# PUM1 PUF domain R1-NVR, sequence (Q14671 828-1176 S863N/R864V/Q867R): as the sequence (Q14671 828-1176 S863R/R864V/Q867E) above, with R36N, E40R counted along it
# PUM1 PUF domain R3-ARV, sequence (Q14671 828-1176 C935A/Q939V): as the sequence (Q14671 828-1176 S863R/R864V/Q867E) above, with R36S, V37R, E40Q, C108A, Q112V counted along it
# PUM1 PUF domain R8-FWR, sequence (Q14671 828-1176 N1122F/Y1123W/Q1126R): as the sequence (Q14671 828-1176 S863R/R864V/Q867E) above, with R36S, V37R, E40Q, N295F, Y296W, Q299R counted along it
# PUM1 PUF domain R7-ECA, sequence (Q14671 828-1176 S1079E/N1080C/E1083A): as the sequence (Q14671 828-1176 S863R/R864V/Q867E) above, with R36S, V37R, E40Q, S252E, N253C, E256A counted along it
# PUM1 PUF domain R5-AYM, sequence (Q14671 828-1176 C1007A/R1008Y/Q1011M): as the sequence (Q14671 828-1176 S863R/R864V/Q867E) above, with R36S, V37R, E40Q, C180A, R181Y, Q184M counted along it
# PUM1 PUF domain R2-VWP, sequence (Q14671 828-1176 N899V/Y900W/Q903P): as the sequence (Q14671 828-1176 S863R/R864V/Q867E) above, with R36S, V37R, E40Q, N72V, Y73W, Q76P counted along it
# PUM1 PUF domain R5-RKM, sequence (Q14671 828-1176 C1007R/R1008K/Q1011M): as the sequence (Q14671 828-1176 S863R/R864V/Q867E) above, with R36S, V37R, E40Q, C180R, R181K, Q184M counted along it
# PUM1 PUF domain R4-YRM, sequence (Q14671 828-1176 N971Y/H972R/Q975M): as the sequence (Q14671 828-1176 S863R/R864V/Q867E) above, with R36S, V37R, E40Q, N144Y, H145R, Q148M counted along it
sequence,measurement,setting,value
GGCUAGAACUAGUGGAUCCCCCGGCGCCCGGCGGCUCGAGCCCGGGUAAGUGUACAUAGUCUGCAUGCCGCCGGGCGCCAUGCCUGCAGGUCGACUCUAGAAAACAUG,binding signal,PUM1 PUF domain R4-WGK,3.57 log2 enrichment (interaction score)
GGCUAGAACUAGUGGAUCCCCCGGCGCCCGGCGGCUCGAGCCCGGGUAAGUGUCAAUAGUCUGCAUGCCGCCGGGCGCCAUGCCUGCAGGUCGACUCUAGAAAACAUG,binding signal,PUM1 PUF domain R5-RQR,4.51 log2 enrichment (interaction score)
same,binding signal,PUM1 PUF domain R5-AYM,2.95 log2 enrichment (interaction score)
same,binding signal,PUM1 PUF domain R5-RFF,2.99 log2 enrichment (interaction score)
same,binding signal,PUM1 PUF domain R5-RRQ,4.75 log2 enrichment (interaction score)
GGCUAGAACUAGUGGAUCCCCCGGCGCCCGGCGGCUCGAGCCCGGGUAAGUGUAAAGAGUCUGCAUGCCGCCGGGCGCCAUGCCUGCAGGUCGACUCUAGAAAACAUG,binding signal,PUM1 PUF domain R2-LWG,3.16 log2 enrichment (interaction score)
GGCUAGAACUAGUGGAUCCCCCGGCGCCCGGCGGCUCGAGCCCGGGUAAGUGUAACUAGUCUGCAUGCCGCCGGGCGCCAUGCCUGCAGGUCGACUCUAGAAAACAUG,binding signal,PUM1 PUF domain R3-MRR,0.49 log2 enrichment (interaction score)
GGCUAGAACUAGUGGAUCCCCCGGCGCCCGGCGGCUCGAGCCCGGGUAAGUGUAAUUAGUCUGCAUGCCGCCGGGCGCCAUGCCUGCAGGUCGACUCUAGAAAACAUG,binding signal,PUM1 PUF domain R3-ARV,1.96 log2 enrichment (interaction score)
same,binding signal,PUM1 PUF domain R3-VYG,2.46 log2 enrichment (interaction score)
same,binding signal,PUM1 PUF domain R3-MRR,3.08 log2 enrichment (interaction score)
GGCUAGAACUAGUGGAUCCCCCGGCGCCCGGCGGCUCGAGCCCGGGUAAGUGUAAAUAGUCUGCAUGCCGCCGGGCGCCAUGCCUGCAGGUCGACUCUAGAAAACAUG,binding signal,PUM1 PUF domain R5-RQR,1 log2 enrichment (interaction score)
same,binding signal,PUM1 PUF domain R5-RKM,2.32 log2 enrichment (interaction score)
same,binding signal,PUM1 PUF domain R4-YRM,2.31 log2 enrichment (interaction score)
same,binding signal,PUM1 PUF domain R8-FWR,3.71 log2 enrichment (interaction score)
same,binding signal,PUM1 PUF domain R3-ARV,3.82 log2 enrichment (interaction score)
same,binding signal,PUM1 PUF domain R5-RFF,1.95 log2 enrichment (interaction score)
same,binding signal,PUM1 PUF domain R4-WGK,1.16 log2 enrichment (interaction score)
same,binding signal,PUM1 PUF domain R2-LWG,1.91 log2 enrichment (interaction score)
same,binding signal,PUM1 PUF domain R3-VYG,3.51 log2 enrichment (interaction score)
same,binding signal,PUM1 PUF domain R5-RRQ,3.35 log2 enrichment (interaction score)
same,binding signal,PUM1 PUF domain R6-TWR,7.84 log2 enrichment (interaction score)
same,binding signal,PUM1 PUF domain R3-MRR,0.71 log2 enrichment (interaction score)
GGCUAGAACUAGUGGAUCCCCCGGCGCCCGGCGGCUCGAGCCCGGGUAAGUGUGAAUAGUCUGCAUGCCGCCGGGCGCCAUGCCUGCAGGUCGACUCUAGAAAACAUG,binding signal,PUM1 PUF domain R5-QLV,2.52 log2 enrichment (interaction score)
same,binding signal,PUM1 PUF domain R5-RRQ,1.79 log2 enrichment (interaction score)
GGCUAGAACUAGUGGAUCCCCCGGCGCCCGGCGGCUCGAGCCCGGGUAAGUCUAAAUAGUCUGCAUGCCGCCGGGCGCCAUGCCUGCAGGUCGACUCUAGAAAACAUG,binding signal,PUM1 PUF domain R7-ECA,1.26 log2 enrichment (interaction score)
same,binding signal,PUM1 PUF domain R7-RFW,5.36 log2 enrichment (interaction score)
same,binding signal,PUM1 PUF domain R7-RGR,5.01 log2 enrichment (interaction score)
GGCUAGAACUAGUGGAUCCCCCGGCGCCCGGCGGCUCGAGCCCGGGUAAGUGCAAAUAGUCUGCAUGCCGCCGGGCGCCAUGCCUGCAGGUCGACUCUAGAAAACAUG,binding signal,PUM1 PUF domain R6-TWR,5.67 log2 enrichment (interaction score)
GGCUAGAACUAGUGGAUCCCCCGGCGCCCGGCGGCUCGAGCCCGGGUAAGUUUAAAUAGUCUGCAUGCCGCCGGGCGCCAUGCCUGCAGGUCGACUCUAGAAAACAUG,binding signal,PUM1 PUF domain R7-ECA,3.96 log2 enrichment (interaction score)
same,binding signal,PUM1 PUF domain R7-RGR,6.1 log2 enrichment (interaction score)
GGCUAGAACUAGUGGAUCCCCCGGCGCCCGGCGGCUCGAGCCCGGGUAAGUGUUAAUAGUCUGCAUGCCGCCGGGCGCCAUGCCUGCAGGUCGACUCUAGAAAACAUG,binding signal,PUM1 PUF domain R5-RQR,4.81 log2 enrichment (interaction score)
GGCUAGAACUAGUGGAUCCCCCGGCGCCCGGCGGCUCGAGCCCGGGUAAGUGUAAAUGGUCUGCAUGCCGCCGGGCGCCAUGCCUGCAGGUCGACUCUAGAAAACAUG,binding signal,PUM1 PUF domain R1-RVE,1.35 log2 enrichment (interaction score)
GGCUAGAACUAGUGGAUCCCCCGGCGCCCGGCGGCUCGAGCCCGGGUAAGUGUAAGUAGUCUGCAUGCCGCCGGGCGCCAUGCCUGCAGGUCGACUCUAGAAAACAUG,binding signal,PUM1 PUF domain R3-VYG,1.12 log2 enrichment (interaction score)
same,binding signal,PUM1 PUF domain R3-MRR,4.82 log2 enrichment (interaction score)
GGCUAGAACUAGUGGAUCCCCCGGCGCCCGGCGGCUCGAGCCCGGGUAAGUGUAAAAAGUCUGCAUGCCGCCGGGCGCCAUGCCUGCAGGUCGACUCUAGAAAACAUG,binding signal,PUM1 PUF domain R2-VWP,4.15 log2 enrichment (interaction score)
same,binding signal,PUM1 PUF domain R2-LWG,8 log2 enrichment (interaction score)
GGCUAGAACUAGUGGAUCCCCCGGCGCCCGGCGGCUCGAGCCCGGGUAAGUGUAUAUAGUCUGCAUGCCGCCGGGCGCCAUGCCUGCAGGUCGACUCUAGAAAACAUG,binding signal,PUM1 PUF domain R4-WGK,3.03 log2 enrichment (interaction score)
GGCUAGAACUAGUGGAUCCCCCGGCGCCCGGCGGCUCGAGCCCGGGUAAGUAUAAAUAGUCUGCAUGCCGCCGGGCGCCAUGCCUGCAGGUCGACUCUAGAAAACAUG,binding signal,PUM1 PUF domain R7-RFW,2.69 log2 enrichment (interaction score)
GGCUAGAACUAGUGGAUCCCCCGGCGCCCGGCGGCUCGAGCCCGGGUAAGUGUAAAUCGUCUGCAUGCCGCCGGGCGCCAUGCCUGCAGGUCGACUCUAGAAAACAUG,binding signal,PUM1 PUF domain R1-RVE,2.37 log2 enrichment (interaction score)
same,binding signal,PUM1 PUF domain R1-NVR,5.44 log2 enrichment (interaction score)
GGCUAGAACUAGUGGAUCCCCCGGCGCCCGGCGGCUCGAGCCCGGGUAAGUGUAAAUUGUCUGCAUGCCGCCGGGCGCCAUGCCUGCAGGUCGACUCUAGAAAACAUG,binding signal,PUM1 PUF domain R1-RVE,2.57 log2 enrichment (interaction score)
same,binding signal,PUM1 PUF domain R1-NVR,3.93 log2 enrichment (interaction score)
GGCUAGAACUAGUGGAUCCCCCGGCGCCCGGCGGCUCGAGCCCGGGUAAGCGUAAAUAGUCUGCAUGCCGCCGGGCGCCAUGCCUGCAGGUCGACUCUAGAAAACAUG,binding signal,PUM1 PUF domain R8-FWR,3.91 log2 enrichment (interaction score)
